# Assay results as given in PubChem BioAssay AID488896 (Broad Institute, 2010).
# The whole screen tested about 320,000 compounds, of which about 3,100 (0.97%) were called active.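 The calls were made as follows: active = mean replicate inhibition of at least 70% and a set share of replicates each scoring 70 or more; inconclusive = meets just one of the two criteria; inactive = fails both criteria.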 Only a selection was taken, and actives are over-represented in it overall. Non-standard residues stand in square brackets, D forms with d. Residues, ends and D or L forms follow the SMILES beside them. ξ: configuration not given here. Ac5c = NC1(C(=O)O)CCCC1; ξS = NC(CO)C(=O)O
# Target: Scavenger receptor class B member 1 (Mus musculus) (UniProt Q61009)
# Sequence (Q61009 whole entry, looked up): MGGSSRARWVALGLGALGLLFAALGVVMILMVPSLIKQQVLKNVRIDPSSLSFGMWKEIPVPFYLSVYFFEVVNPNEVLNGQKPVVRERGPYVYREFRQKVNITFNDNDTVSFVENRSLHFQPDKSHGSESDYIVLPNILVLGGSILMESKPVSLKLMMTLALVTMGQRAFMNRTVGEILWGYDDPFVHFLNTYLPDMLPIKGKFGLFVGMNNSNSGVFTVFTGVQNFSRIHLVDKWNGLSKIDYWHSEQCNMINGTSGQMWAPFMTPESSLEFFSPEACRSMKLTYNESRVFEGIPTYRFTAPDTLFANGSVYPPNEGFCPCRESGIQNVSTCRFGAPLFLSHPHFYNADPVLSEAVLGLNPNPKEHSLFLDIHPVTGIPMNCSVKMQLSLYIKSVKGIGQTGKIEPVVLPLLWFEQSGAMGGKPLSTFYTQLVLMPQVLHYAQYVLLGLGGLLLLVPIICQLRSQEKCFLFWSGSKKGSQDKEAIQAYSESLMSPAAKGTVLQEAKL
# Assay: mouse SR-BI DiI-HDL uptake blockers – ldlA[mSR-BI] cells, fluorescence, single point, primary screen (AID 488896);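 also: 0% = median of neutral control wells and 100% = median of positive control wells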
# Conditions: ldlA[mSR-BI] CHO cells, 3 h, at 12.5 µM, active compounds read high
row,SMILES,inhibition
1,CCc1c(Nc2ccccc2Cl)nc(N)[nH]c1=O,-15.3% (inactive)
2,Cc1cccc(Nc2nc(-c3ccccc3)cs2)n1,52.4% (inactive)
3,CCCC(=O)Nc1ccc(Cl)c(NC(=O)c2ccc(Br)o2)c1,70.8% (active)
4,Nc1ncnc2c1cnn2C1CC(O)C(CO)O1 (stereo not drawn),-3.29% (inactive)
5,CCOC(=O)C(CO)NC(=O)C1(NC(C)=O)CCCC1 (stereo not drawn) (Ac-[Ac5c]-[ξS]-OEt),-1.77% (inactive)
6,O=C(N/N=C/c1ccc(OCC2COCCO2)cc1)c1ccc(Br)cc1 (stereo not drawn),74.1% (active)
7,CN(CCc1ccccc1)C(=O)c1cccc(NC(=O)Cc2cccc(NC(=O)C3CCCN(C(=O)C4CCC4)C3)c2)c1 (stereo not drawn),26.9% (inactive)
8,COc1ccc2cc(C(=O)NCC3CCCO3)[nH]c2c1 (stereo not drawn),-25.3% (inactive)
9,CCN1C[C@@H]2[C@@H]3C(=O)N(C)C(=O)[C@@H]3[C@](C)(C1=O)N2C(=O)c1ccccc1,27.8% (inactive)
10,O=[N+]([O-])c1cccc(C=NN=Cc2ccccc2O)c1,45.3% (inactive)
11,CC(C)Cn1cnc2c(SCc3ccc(Cl)cc3)nc(N)nc21,7.71% (inactive)
12,COc1cccc(/C=C2/SC(=S)N(CC(=O)NC3C=CS(=O)(=O)C3)C2=O)c1 (stereo not drawn),6.75% (inactive)
13,CN(C(=O)c1cccc(NC(=O)Cc2ccc(NC(=O)C3CCN(C(=O)C4CCCCC4)CC3)cc2)c1)C1CCC1,28.2% (inactive)
14,CCOc1ccc(-n2c(SCC(=O)Nc3cc(C(=O)O)ccc3Cl)nc3ccccc3c2=O)cc1,-14% (inactive)
15,COC(=O)C1CC2=C(CC(C)(C)CC2=O)N(c2ccccc2)C1=O (stereo not drawn),-15.5% (inactive)
16,O=C(NCCCO)c1cc2c([nH]c3ccccc32)c(-c2ccc(F)cc2)n1,73.4% (active)
17,O=C(NC1=CC(=O)c2ccccc2C1=O)c1ccccc1,2.35% (inactive)
18,C=C(C)CNc1cc(S(=O)(=O)N2CCOCC2)ccc1Oc1ccccc1,10.5% (inactive)
19,CCCCCC(=O)Nc1ccc(C(=O)N/N=C/c2ccc([N+](=O)[O-])cc2)cc1,92.9% (active)
20,COC1=NC2=NCCN2C(OC)=N1,-7.98% (inactive)
21,COc1ccc2sc(-c3ccc(N(C)C)cc3)c(-c3ccc4cc[nH]c4c3)c2c1,85% (active)
22,CCOc1cc2ccccc2cc1C(=O)Nc1ccccn1,58.6% (inactive)
23,O=C1c2ccccc2C(=O)C1C(=O)C1CC1,-19.4% (inactive)
